Inconclusive results are not listed. Activity calls are given as the source filed them. Calls follow the shape of the dose curve; as a rule, active = well fitted curve in the direction sought with a large enough effect; inconclusive = small, poorly fitted or top-dose-only effect, or another doubt; inactive = no such curve, though single readings can be large; an effect the other way counts as inactive or inconclusive.
Tests used:
[1] = Cellular Toxicity (caspase-3) Mesangial (AID 660); conditions: mesangial cells, normalized: DMSO 0%, 100 µM tamoxifen 100%; at 91.7 µM (top of the series);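 also: combined caspase 3 and 7 activity read by Caspase-Glo luminescence; cells exposed to compound for 16 h before the caspase read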
Procedure, shortened: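 AC50 values come from Hill-equation fits of caspase 3/7 activation, measured as Caspase-Glo luminescence in human glomerular mesangial cells exposed to compound for 16 h at 37 °C; 100% set by 100 uM tamoxifen.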

[2] = Cellular Toxicity (caspase-3) SK-N-SH (AID 661);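 also: 0% = DMSO basal and 100% = 10 µM staurosporine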
Procedure, shortened: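 Apoptosis readout in SK-N-SH neuroblastoma: Caspase-Glo 3/7 luminescence following 16 hr treatment in complete culture medium. Normalization used DMSO and 10 uM staurosporine controls.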

[3] = Cellular Toxicity (caspase-3) Hek293 (AID 664); conditions: HEK293 caspase-3 activation, DMSO = 0%, 100 µM tamoxifen = 100%; at 92.2 µM (top of the series);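 also: cells exposed to compound for 16 h at 37 °C before readout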
Procedure, shortened: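 Apoptosis readout: Caspase-Glo 3/7 signal in human HEK293 cells following 16-hour compound incubation. Responses scaled between DMSO baseline and 100 uM tamoxifen.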

[4] = Cellular Toxicity (caspase-3) N2a (AID 665);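 also: compound exposure lasted 16 h at 37 °C before readout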
Procedure, shortened: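 Concentration-response qHTS: compound-induced caspase-3/7 luminescence in N2a cells (16 h, 37 °C), relative to DMSO and 10 uM staurosporine controls; AC50 obtained using the standard Hill equation.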

[5] = Cellular Toxicity (caspase-3) NIH 3T3 (AID 666);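 also: caspase signal read after 16 h compound exposure; 0% = DMSO basal and 100% = 100 µM tamoxifen stimulation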
Procedure, shortened: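 Activity: caspase-3/7 induction, NIH 3T3 cells, 16 hr treatment at 37°C, luminescent Caspase-Glo detection; AC50 via Hill equation.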

[6] = Cellular Toxicity (caspase-3) Renal Proximal Tubule (AID 667); conditions: Potency: caspase-3 activation;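 also: cells exposed to compound for 16 hours at 37 °C before detection; 0% = DMSO basal and 100% = 10 µM staurosporine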
Procedure, shortened: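 Freshly isolated primary rat kidney proximal tubule cells, 1000/well, treated 16 hr at 37 °C, then Caspase-Glo 3/7 luminescence after 1 hr. Normalized to DMSO and 10 uM staurosporine; AC50 from Hill fit.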

[7] = biological target: Cytochrome P450 3A4 (Homo sapiens) (UniProt P08684); experiment: qHTS Assay for Inhibitors and Substrates of Cytochrome P450 3A4 (AID 884); also: % is scaled to controls: 0 for no effect and ±100 for the full control effect; nearly all actives have a fitted effect of over 50% in size
Procedure, shortened: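 Luminescent readout of luciferin produced by CYP3A4 (20 nM) dealkylation of Luciferin-PPXE, 25 uM (its KM). NADPH-driven reaction ran 60 min at RT after 10 min compound preincubation; data scaled to 57 uM ketoconazole as 100% inhibition.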

[8] = Cell Viability - LYMP2-001 (AID 921);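 also: 0% = DMSO only and full inhibition = tetraoctylammonium bromide control wells; nearly all actives have a fitted effect of over 70% in size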
Procedure, shortened: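 Human lymphoblastoid LYMP2-001 cells, 2500 per well, in complete medium, treated 24 h at 37 C. Viability from cellular ATP by CellTiter-Glo luminescence; AC50 from Hill-equation fits of qHTS concentration-response.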

[9] = MultiTox-Fluor Cytotoxicity Assay - LYMP1-001 - Dead Cells (AID 946);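 also: 0% = DMSO and 100% = tetraoctylammonium bromide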
Procedure, shortened: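 In this qHTS, 15 uM tetraoctylammonium bromide defined 100% and DMSO defined basal activity. Lymphoblastoid cells (LYMP1-001, 2500 per well) received compound for 16 hr at 37 C before a fluorogenic dead-cell substrate readout at 485/520 nm.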

[10] = MultiTox-Fluor Cytotoxicity Assay - LYMP1-001 - Live Cells (AID 947);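 also: 0% = DMSO only and full inhibition = tetraoctylammonium bromide control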
[11] = Cell Viability - LYMP1-002 - Assay at 16 hr (AID 948);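 also: 0% = DMSO alone and full effect = 92 µM tetraoctylammonium bromide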
Procedure, shortened: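 LYMP1-002 human lymphoblastoid cells, 2500/well, were treated with compounds for 16 hr at 37 C in complete medium. Viability was read as intracellular ATP by CellTiter-Glo luminescence, and AC50 was derived from a Hill fit to concentration-response data.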

[12] = MultiTox-Fluor Cytotoxicity Assay - LYMP1-002 - Live Cells (AID 955); also: % is scaled to controls: 0 for no effect and ±100 for the full control effect
Procedure, shortened: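 In this qHTS viability format, lymphoblastoid cells (LYMP1-002, human) received compound for 16 hr at 37 C. Fluorogenic GF-AFC cleavage by viable cells was detected at 405/510 nm after 1 h at room temperature.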

[13] = MultiTox-Fluor Cytotoxicity Assay - LYMP1-002 - Dead Cells (AID 960);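 also: 0% = DMSO and 100% = tetraoctylammonium bromide; nearly all actives have a fitted effect of over 60% in size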
Procedure, shortened: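 Concentration-dependent increases in membrane-leaked protease activity are quantified in LYMP1-002 cells after 16 hr treatment; values are normalized against DMSO and tetraoctylammonium bromide (15 uM) controls and AC50 derived by Hill modeling.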

[14] = MultiTox-Fluor Cytotoxicity Assay - LYMP1-003 - Dead Cells (AID 961);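 also: 0% = DMSO and 100% = tetraoctylammonium bromide; nearly all actives have a fitted effect of over 70% in size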
Procedure, shortened: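 Acute toxicity is scored as increased dead-cell protease activity in human lymphoblastoid LYMP1-003 cells after 16 h compound exposure in complete culture medium. Activity is normalized to DMSO basal and 15 uM tetraoctylammonium bromide as full response.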

[15] = MultiTox-Fluor Cytotoxicity Assay - LYMP1-003 - Live Cells (AID 962);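 also: 0% = DMSO only and full loss = 92 µM tetraoctylammonium bromide; cytotoxic hits lower the live-cell protease signal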
Procedure, shortened: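 Human lymphoblastoid line LYMP1-003 in complete culture medium, treated 16 hr with titrated compounds. Viable cells quantified via cell-permeant GF-AFC substrate fluorescence; AC50 derived by Hill fitting.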

[16] = Cell Viability - LYMP1-003 - Assay at 24 hr (AID 963);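 also: plate controls were DMSO only for no effect and tetraoctylammonium bromide positive control for full effect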
Procedure, shortened: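 The lymphoblastoid line was treated with titrated compounds for 24 hours, and viable cell number estimated from luciferase-based ATP luminescence.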

[17] = Cell Viability - LYMP1-003 - Assay at 40 hr (AID 964); also: % is scaled to controls: 0 for no effect and ±100 for the full control effect; nearly all actives have a fitted effect of over 60% in size
Procedure, shortened: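 Acute toxicity is scored as a concentration-dependent loss of intracellular ATP in LYMP1-003 cells (2500/well, complete medium) after 40 hr at 37 C, measured by CellTiter-Glo luminescence; AC50 values derive from standard Hill modelling.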

[18] = Cell Viability - LYMP2-003 (AID 965);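 also: cells exposed to compounds for 24 h before reading; 0% = DMSO only and full effect = 92 µM tetraoctylammonium bromide; nearly all actives have a fitted effect of over 50% in size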
Procedure, shortened: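 Human lymphoblastoid LYMP2-003 cells, 2500/well, exposed to compounds for 24 h at 37 C in complete medium. Viability read as intracellular ATP by CellTiter-Glo luminescence; AC50 from Hill-equation fits of qHTS concentration-response data.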

[19] = Cellular Toxicity (caspase-3) H-4-II-E (AID 663); conditions: H-4-II-E rat hepatoma, scaled: DMSO 0%, 100 µM tamoxifen 100%; at 92.2 µM (top of the series)
Procedure, shortened: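 H-4-II-E rat hepatoma, 1500 cells/well, 5 hr settle at 37 °C; compound 16 hr, 37 °C, complete medium; Caspase-Glo 3/7, 20 min RT; luminescence. DMSO = 0%, 100 uM tamoxifen = 100%; Hill-equation AC50.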

[20] = biological target: Cytochrome P450 3A4 (Homo sapiens) (UniProt P08684); experiment: qHTS Assay for Activators of Cytochrome P450 3A4 (AID 885); also: nearly all actives have a fitted effect of over 65% in size
Procedure, shortened: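 Using 20nM recombinant human CYP3A4 in potassium phosphate (200mM), substrate Luciferin-PPXE at 25uM, luminescent luciferin detection followed a 60-min RT NADPH reaction; data scaled to 57 uM ketoconazole.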

Sequence of Cytochrome P450 3A4 (Homo sapiens) (P08684 whole entry, looked up): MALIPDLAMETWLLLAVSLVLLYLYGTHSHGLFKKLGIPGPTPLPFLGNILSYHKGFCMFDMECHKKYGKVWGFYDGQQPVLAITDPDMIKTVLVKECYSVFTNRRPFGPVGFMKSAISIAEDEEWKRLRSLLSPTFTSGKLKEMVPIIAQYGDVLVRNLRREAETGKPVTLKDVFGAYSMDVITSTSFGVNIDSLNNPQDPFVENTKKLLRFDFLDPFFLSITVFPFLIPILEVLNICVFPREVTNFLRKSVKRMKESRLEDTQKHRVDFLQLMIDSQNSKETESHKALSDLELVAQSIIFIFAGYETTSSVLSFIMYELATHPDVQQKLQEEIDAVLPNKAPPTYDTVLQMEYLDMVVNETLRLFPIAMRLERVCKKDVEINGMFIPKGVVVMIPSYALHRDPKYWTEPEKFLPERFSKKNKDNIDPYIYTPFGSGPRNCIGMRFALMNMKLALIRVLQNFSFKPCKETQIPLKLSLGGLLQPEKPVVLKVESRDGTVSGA

O=[N+]([O-])c1cccc(C(F)(F)F)c1
inactive: caspase-3 activation [1] -1.76% | outcome [2] | caspase-3 activation [3] 0.383% | outcome [4] | outcome [5] | Potency [6] | Potency [7] | Potency [8] | outcome [9] | outcome [10] | outcome [11] | outcome [12] | outcome [13] | Potency [14] | Potency [15] | Potency [16] | Potency [17] | Potency [18]

O=Cc1c(Cl)cccc1Cl
inactive: caspase-3 activation [1] -0.583% | outcome [2] | caspase-3 activation [3] 1.92% | outcome [4] | outcome [5] | Potency [6] | Potency [7] | Potency [8] | outcome [9] | outcome [10] | outcome [11] | outcome [12] | outcome [13] | Potency [14] | Potency [16] | Potency [17] | Potency [18]

O=C1CCCCC1
inactive: caspase-3 activation [1] 1.1% | outcome [2] | caspase-3 activation [3] 0.988% | outcome [4] | outcome [5] | Potency [6] | Potency [7] | Potency [8] | outcome [9] | outcome [10] | outcome [11] | outcome [12] | outcome [13] | Potency [14] | Potency [15] | Potency [16] | Potency [17] | Potency [18]

Cc1cc([N+](=O)[O-])ccc1N
inactive: caspase-3 activation [1] 0.789% | outcome [2] | caspase-3 activation [19] -0.2% | caspase-3 activation [3] -2.55% | outcome [4] | Potency [6] | Potency [8] | outcome [9] | outcome [11] | outcome [12] | Potency [14] | Potency [15] | Potency [16] | Potency [17] | Potency [18]

O=C(O)c1ccc(Cl)cc1Cl
inactive: caspase-3 activation [1] -1.03% | outcome [2] | caspase-3 activation [3] 2.7% | outcome [4] | outcome [5] | Potency [6] | Potency [7] | Potency [8] | outcome [9] | outcome [10] | outcome [12] | outcome [13] | Potency [14] | Potency [16] | Potency [17] | Potency [18]

ICCc1ccccc1
inactive: caspase-3 activation [1] 0.262% | outcome [2] | caspase-3 activation [3] 3.13% | outcome [4] | outcome [5] | Potency [6] | Potency [7] | Potency [8] | outcome [9] | outcome [10] | outcome [11] | outcome [12] | Potency [14] | Potency [15] | Potency [16] | Potency [17] | Potency [18]

C(=C/c1ccccc1)/c1ccccc1
inactive: caspase-3 activation [1] 0.853% | outcome [2] | caspase-3 activation [3] 5.17% | outcome [4] | Potency [6] | Potency [7] | Potency [8] | outcome [9] | outcome [10] | outcome [11] | outcome [12] | outcome [13] | Potency [14] | Potency [15] | Potency [16] | Potency [17] | Potency [18]

Nc1cccc2c(=O)[nH][nH]c(=O)c12
inactive: caspase-3 activation [1] -0.301% | outcome [2] | caspase-3 activation [3] -1.17% | outcome [4] | Potency [6] | Potency [7] | Potency [8] | outcome [9] | outcome [10] | outcome [11] | outcome [12] | outcome [13] | Potency [14] | Potency [15] | Potency [16] | Potency [17] | Potency [18]

CCNS(=O)(=O)c1ccc(C)cc1
inactive: caspase-3 activation [1] -0.106% | outcome [2] | caspase-3 activation [3] -2.66% | outcome [4] | outcome [5] | Potency [6] | Potency [7] | Potency [8] | outcome [9] | outcome [10] | outcome [11] | outcome [12] | outcome [13] | Potency [14] | Potency [15] | Potency [16] | Potency [17] | Potency [18]

O=[N+]([O-])c1ccc2nc[nH]c2c1
inactive: caspase-3 activation [1] 0.38% | outcome [2] | caspase-3 activation [3] 0.287% | outcome [4] | outcome [5] | Potency [6] | outcome [20] | outcome [9] | outcome [10] | outcome [11] | outcome [12] | outcome [13] | Potency [14] | Potency [16] | Potency [17] | Potency [18]

O=[N+]([O-])c1ccc(CCO)cc1
inactive: caspase-3 activation [1] -1.2% | outcome [2] | caspase-3 activation [3] -3.11% | outcome [4] | outcome [5] | Potency [6] | Potency [7] | outcome [9] | outcome [10] | outcome [11] | outcome [12] | outcome [13] | Potency [14] | Potency [15] | Potency [16] | Potency [17] | Potency [18]

CCC(C)(C)OC
inactive: outcome [2] | caspase-3 activation [19] 0.321% | caspase-3 activation [3] -1.93% | outcome [4] | outcome [5] | Potency [6] | Potency [7] | Potency [8] | outcome [9] | outcome [10] | outcome [11] | outcome [12] | outcome [13] | Potency [14] | Potency [15] | Potency [16] | Potency [17] | Potency [18]

Cc1ccc(C(=O)O)cc1
inactive: outcome [2] | caspase-3 activation [19] 1.11% | caspase-3 activation [3] 0.649% | outcome [4] | outcome [5] | Potency [6] | Potency [7] | Potency [8] | outcome [9] | outcome [10] | outcome [11] | outcome [12] | outcome [13] | Potency [14] | Potency [15] | Potency [16] | Potency [17] | Potency [18]

c1ccc2n[nH]nc2c1
inactive: outcome [2] | caspase-3 activation [19] -0.743% | caspase-3 activation [3] 1.96% | outcome [4] | outcome [5] | Potency [6] | Potency [7] | Potency [8] | outcome [9] | outcome [10] | outcome [11] | outcome [12] | Potency [14] | Potency [16] | Potency [17] | Potency [18]

O=C(O)c1ccccc1Cl
inactive: outcome [2] | caspase-3 activation [19] 0.73% | caspase-3 activation [3] -0.14% | outcome [4] | outcome [5] | Potency [6] | Potency [7] | Potency [8] | outcome [9] | outcome [11] | outcome [12] | outcome [13] | Potency [14] | Potency [15] | Potency [16] | Potency [17] | Potency [18]
